For test [1], the target named is Retinoic acid receptor RXR-alpha (Homo sapiens) (UniProt P19793). Briefly: qHTS assay to identify small molecule agonists of the RXR signaling pathway (AID 1159527; calls by dose curve; note: nearly all actives have a fitted effect of over 35% in size). A digest of the protocol:
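Reporter activation is measured as beta-lactamase activity via FRET substrate cleavage (emission 460/530 nm) in HEK 293T cells expressing an RXR-alpha-driven bla construct, following 16 hr compound exposure at 37 C.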
A general note: In qHTS, concentration-response curves come from the screen itself.

A short description of test [2]: qHTS assay to identify small molecule agonists of the RXR signaling pathway - cell viability counter screen (AID 1159529). Note: series mostly up to about 77 µM; nearly all actives have a fitted effect of over 50% in size. The method, boiled down:
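Tox21 10K compounds were tested for cytotoxicity against GeneBLAzer RXR-alpha HEK 293T cells grown in 2% charcoal-stripped FBS. Exposure lasted 16 hr at 37 C, 5% CO2; viability read by CellTiter-Glo luminescence.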

A short description of test [3]: qHTS assay to identify small molecule antagonists of the retinoid acid receptor (RAR) signaling pathway - cell viability counter screen (AID 1159551). Note: nearly all actives have a fitted effect of over 35% in size. The method, boiled down: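 C3RL4 RARE-luciferase cells, 1,000/well, incubated overnight, then dosed with compound plus 1 uM retinol (final). After 6 hr at 37 C, viability read by CellTiter-Glo ATP luminescence following 30 min at room temperature.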

Test [4] can be described thus: qHTS assay to identify small molecule antagonists of the retinoic acid receptor (RAR) signaling pathway (AID 1159552; note: nearly all actives have a fitted effect of over 50% in size). A digest of the protocol:
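Overnight-plated C3RL4 reporter cells get compound, then retinol to 1 uM final; plates sit 6 hr at 37 C, 5% CO2. A luciferase reagent is added and light output recorded after 30 min at room temperature.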

Test [5] can be described thus: qHTS assay to identify small molecule agonists of the retinoic acid receptor (RAR) signaling pathway (AID 1159553). Note: potency is the fitted concentration of half-maximal effect. A digest of the protocol:
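C3RL4 RARE-luciferase cells were seeded at 1,000/well and grown overnight at 37 C, then exposed to compounds for 6 hr at 37 C, 5% CO2. Luciferase reagent was added and luminescence was read after 30 min at room temperature.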

Test [6] can be described thus: qHTS assay to identify small molecule antagonists of the estrogen related receptor (ERR) signaling pathway from Tox21 library - cell viability counter screen (AID 1224834). Note: nearly all actives have a fitted effect of over 30% in size. A digest of the protocol:
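ERR reporter cells, 2,000 per well, rested 6 h, then exposed to compound in DMSO for 17.5 hours at 37 C. Viability read as fluorescence after 30 min with CellTiter-Fluor.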

Test [7] has as its target Luciferin 4-monooxygenase (Photinus pyralis) (UniProt P08659). Briefly: qHTS assay to identify small molecule inhibitors of firefly luciferase (AID 1224835). Note: series mostly up to about 120 µM; nearly all actives have a fitted effect of over 25% in size. The method, boiled down: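 Quantitative HTS format; KM concentrations of both substrates. Purified P. pyralis FLuc activity quantified from luminescence images.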
Test [8] can be described thus: qHTS assay to identify small molecule agonists of the constitutive androstane receptor (CAR) signaling pathway - cell viability counter screen (AID 1224836). Note: series mostly up to about 92 µM; nearly all actives have a fitted effect of over 45% in size. The method, boiled down: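 Fluorescence from CellTiter-Fluor indicates live cells after 23 h exposure. The human hepatoma line expresses hCAR and a CYP2B6-2.2kb reporter. Incubation medium contains 0.75 uM PK11195 (final).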

Test [9] can be described thus: qHTS assay to identify small molecule antagonists of the constitutive androstane receptor (CAR) signaling pathway - cell viability counter screen (AID 1224837). Note: series mostly up to about 92 µM; nearly all actives have a fitted effect of over 45% in size. A digest of the protocol: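 HepG2 cells stably carrying hCAR and CYP2B6-2.2kb reporter, stimulated with 50 nM CITCO and compounds at 15 concentrations for 23 h at 37 C. Viability measured by CellTiter-Fluor fluorescence.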

The target in test [10] is Nuclear receptor subfamily 1 group I member 3 (Homo sapiens) (UniProt Q14994). Briefly: qHTS assay to identify small molecule antagonists of the constitutive androstane receptor (CAR) signaling pathway (AID 1224838). Note: nearly all actives have a fitted effect of over 40% in size. The method, boiled down: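 HepG2 cells stably carrying hCAR and a CYP2B6-2.2kb luciferase reporter, seeded 4 hrs before compound (15 concentrations). Stimulated with 50 nM CITCO for 24 hr at 37 C. ONE-Glo luminescence read after 30 min at room temperature.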

Test [11] in a line: qHTS assay to identify small molecule antagonists of the estrogen related receptor signaling pathway with the pleiotropic PPARgamma coactivator (PGC) from Tox21 10K library - cell viability counter screen (AID 1224840; active = well fitted cell-killing curve with a large enough effect in the repeat runs, not every such curve was filed as active; note: nearly all actives have a fitted effect of over 40% in size). A digest of the protocol: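 PGC/ERR cells (2,000/well) plated 6 h, then compound-treated for 17.5 h at 37 C. Viability measured by CellTiter-Fluor fluorescence after 30 min at 37 C, multiplexed with the pathway assay.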

Test [12] addresses Thyrotropin receptor (Homo sapiens) (UniProt P16473). Briefly: qHTS assay to identify small molecule agonists of the thyroid stimulating hormone receptor (TSHR) signaling pathway (AID 1224843; calls by dose curve; note: nearly all actives have a fitted effect of over 45% in size). A digest of the protocol: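 TSHR-expressing HEK293 cells (800 per well) were exposed to compounds for 30 min at room temperature. cAMP was then detected by HTRF competition with cAMP-d2 and anti-cAMP cryptate, read after 1 h at room temperature. Fifteen concentrations, triplicate.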

Test [13] can be described thus: qHTS assay to identify small molecule agonists of the hypoxia (HIF-1) signaling pathway - cell viability counter screen (AID 1224844; calls by dose curve; note: nearly all actives have a fitted effect of over 50% in size). A digest of the protocol:
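HRE-bla ME-180 cells, 2,000/well in 0.5% dialyzed FBS medium, treated 17 h at 37C with compounds. Viability read in the same wells as the bla reporter, by CellTiter-Glo luminescence after 30 min at room temperature.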

The nature of test [14]: qHTS assay to identify small molecule agonists of H2AX (AID 1224845; active = well fitted activation curve with a large enough effect in the signal ratio in the repeat runs, not every such curve was filed as active; the % refers to the signal ratio). A digest of the protocol:
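Wild-type CHO-K1 cells plated overnight, then exposed 3 hr at 37C to compounds at 15 concentrations (0.76% DMSO). Lysed, then HTRF anti-pH2AX(S139)-cryptate/anti-H2AX-d2 detection after 24 hr at room temperature; emissions 665 and 620 nm.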

Test [15] is described as follows: qHTS assay to identify small molecule agonists of the hypoxia (HIF-1) signaling pathway (AID 1224846; active = well fitted activation curve with a large enough effect in the signal ratio in the repeat runs, not every such curve was filed as active; the % refers to the signal ratio). The method, boiled down:
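HRE-bla ME-180 beta-lactamase reporter cells in medium with 0.5% dialyzed FBS, pre-incubated 5 h then exposed to compounds 17 h at 37C, 5% CO2; reporter induction read with CCF4-AM FRET substrate.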

Test [16] can be described thus: qHTS assay to identify small molecule agonists of H2AX - cell viability counter screen (AID 1224847; calls by dose curve; note: top concentration of the series differs between compounds; nearly all actives have a fitted effect of over 30% in size). A digest of the protocol:
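Viability of CHO-K1 (wild type) cells after 3 hr compound exposure was measured by CellTiter-Glo luminescence.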

Test [17] concerns the target Nuclear receptor subfamily 1 group I member 3 (Homo sapiens) (UniProt Q14994). Briefly: qHTS assay to identify small molecule agonists of the constitutive androstane receptor (CAR) signaling pathway (AID 1224839). For activation: series mostly up to about 92 µM. Note: nearly all actives have a fitted effect of over 15% in size. Note: potency is the fitted concentration of half-maximal effect. The method, boiled down: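 Stable hCAR/CYP2B6-2.2kb HepG2 line in DMEM with 10% FBS; compounds (15 concentrations) and 0.75 uM PK11195 final, 24 h at 37 C/5% CO2, then ONE-Glo luminescence after 30 min.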

The nature of test [18]: qHTS assay to identify small molecule antagonists of the estrogen related receptor signaling pathway with the pleiotropic PPARgamma coactivator (PGC) from Tox21 10K library (AID 1224841; call rule not given here; note: series mostly up to about 92 µM; actives are mostly falling curves and most rising ones were filed inactive; nearly all actives have a fitted effect of over 50% in size). A digest of the protocol: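 PGC/ERR cell line, 2,000 cells/well, pre-incubated 6 hours at 37 C, then exposed to compounds for 18 hours at 37 C; luciferase read with One-Glo luminescence after 30 min at room temperature.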

Test [19] can be described thus: qHTS assay to identify small molecule agonists of the estrogen related receptor signaling pathway with the pleiotropic PPARgamma coactivator (PGC) from Tox21 10K library (AID 1224842). Note: nearly all actives have a fitted effect of over 15% in size. A digest of the protocol: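 PGC/ERR reporter cells (NTP line) were seeded 2,000 per well, rested 6 h at 37 C/5% CO2, then pin-dosed with compounds in DMSO for 18 h at 37 C; luciferase read by One-Glo luminescence after 30 min at room temperature.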

Test [20] is described as follows: qHTS assay to identify small molecule antagonists of the estrogen related receptor (ERR) signaling pathway from Tox21 library (AID 1224848). Note: nearly all actives have a fitted effect of over 50% in size. A digest of the protocol:
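Cells: ERR line, 2,000/well; 6 h preincubation 37 C/5% CO2. Cpd in DMSO via pin tool; 18 h, 37 C. ONE-Glo, 30 min RT, luminescence.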

Records with an inconclusive call do not appear. A number with no mark means an inactive call. The source made the active and inactive calls. Unless noted, calls come from the whole dose curve; as a rule, active = well fitted curve in the direction sought with a large enough effect in the repeat runs; inconclusive = weak or mixed curves; inactive = no such curve, though single readings can be large; an effect the other way counts as inactive or inconclusive. Positions of bridges follow the written chain, without caps; N, C: chain ends. Non-standard residues stand in square brackets, D forms with d. Residues, ends and D or L forms follow the SMILES beside them. hArg = N=C(N)NCCCC[C@H](N)C(=O)O; Mpa = O=C(O)CCS
% is set by controls: 0 for no effect and ±100 for the full control effect.

Chain of Retinoic acid receptor RXR-alpha (Homo sapiens) (P19793 whole entry, looked up): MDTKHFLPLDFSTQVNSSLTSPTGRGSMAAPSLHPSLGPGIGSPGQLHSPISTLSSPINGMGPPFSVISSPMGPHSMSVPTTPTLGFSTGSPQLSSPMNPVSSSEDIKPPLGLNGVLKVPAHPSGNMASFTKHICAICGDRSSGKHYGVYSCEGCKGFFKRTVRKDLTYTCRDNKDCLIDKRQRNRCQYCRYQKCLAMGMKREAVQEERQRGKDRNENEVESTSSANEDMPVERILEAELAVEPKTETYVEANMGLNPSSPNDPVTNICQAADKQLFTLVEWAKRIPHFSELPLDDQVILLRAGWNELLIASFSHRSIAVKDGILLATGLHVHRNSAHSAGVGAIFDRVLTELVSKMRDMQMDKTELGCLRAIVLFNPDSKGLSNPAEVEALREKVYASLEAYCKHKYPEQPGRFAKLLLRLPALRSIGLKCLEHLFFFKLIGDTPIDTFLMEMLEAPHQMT
Chain of Nuclear receptor subfamily 1 group I member 3 (Homo sapiens) (Q14994 whole entry, looked up): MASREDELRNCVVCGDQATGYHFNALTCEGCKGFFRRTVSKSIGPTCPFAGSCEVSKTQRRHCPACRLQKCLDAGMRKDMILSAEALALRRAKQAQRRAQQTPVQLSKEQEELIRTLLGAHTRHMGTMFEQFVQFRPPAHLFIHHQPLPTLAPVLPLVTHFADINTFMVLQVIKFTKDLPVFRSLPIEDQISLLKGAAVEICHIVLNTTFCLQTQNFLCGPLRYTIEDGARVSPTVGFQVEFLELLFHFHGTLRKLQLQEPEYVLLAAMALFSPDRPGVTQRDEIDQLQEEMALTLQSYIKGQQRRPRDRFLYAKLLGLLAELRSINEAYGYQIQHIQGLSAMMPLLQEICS
Chain of Luciferin 4-monooxygenase (Photinus pyralis) (P08659 whole entry, looked up): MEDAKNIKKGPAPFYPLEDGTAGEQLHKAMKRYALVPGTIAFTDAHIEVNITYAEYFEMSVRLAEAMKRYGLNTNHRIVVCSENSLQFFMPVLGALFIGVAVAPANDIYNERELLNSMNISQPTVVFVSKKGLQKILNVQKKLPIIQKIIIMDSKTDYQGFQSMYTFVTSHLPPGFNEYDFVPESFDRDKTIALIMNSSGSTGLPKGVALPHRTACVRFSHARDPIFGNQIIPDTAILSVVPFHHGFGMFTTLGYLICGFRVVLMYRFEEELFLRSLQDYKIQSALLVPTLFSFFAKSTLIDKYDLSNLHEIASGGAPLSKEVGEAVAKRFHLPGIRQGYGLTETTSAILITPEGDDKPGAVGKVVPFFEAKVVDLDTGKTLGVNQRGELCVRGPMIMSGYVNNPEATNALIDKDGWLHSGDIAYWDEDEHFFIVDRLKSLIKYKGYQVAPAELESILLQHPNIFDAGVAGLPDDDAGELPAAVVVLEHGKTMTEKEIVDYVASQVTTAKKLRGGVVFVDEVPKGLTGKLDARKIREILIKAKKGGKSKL
Chain of Thyrotropin receptor (Homo sapiens) (P16473 whole entry, looked up): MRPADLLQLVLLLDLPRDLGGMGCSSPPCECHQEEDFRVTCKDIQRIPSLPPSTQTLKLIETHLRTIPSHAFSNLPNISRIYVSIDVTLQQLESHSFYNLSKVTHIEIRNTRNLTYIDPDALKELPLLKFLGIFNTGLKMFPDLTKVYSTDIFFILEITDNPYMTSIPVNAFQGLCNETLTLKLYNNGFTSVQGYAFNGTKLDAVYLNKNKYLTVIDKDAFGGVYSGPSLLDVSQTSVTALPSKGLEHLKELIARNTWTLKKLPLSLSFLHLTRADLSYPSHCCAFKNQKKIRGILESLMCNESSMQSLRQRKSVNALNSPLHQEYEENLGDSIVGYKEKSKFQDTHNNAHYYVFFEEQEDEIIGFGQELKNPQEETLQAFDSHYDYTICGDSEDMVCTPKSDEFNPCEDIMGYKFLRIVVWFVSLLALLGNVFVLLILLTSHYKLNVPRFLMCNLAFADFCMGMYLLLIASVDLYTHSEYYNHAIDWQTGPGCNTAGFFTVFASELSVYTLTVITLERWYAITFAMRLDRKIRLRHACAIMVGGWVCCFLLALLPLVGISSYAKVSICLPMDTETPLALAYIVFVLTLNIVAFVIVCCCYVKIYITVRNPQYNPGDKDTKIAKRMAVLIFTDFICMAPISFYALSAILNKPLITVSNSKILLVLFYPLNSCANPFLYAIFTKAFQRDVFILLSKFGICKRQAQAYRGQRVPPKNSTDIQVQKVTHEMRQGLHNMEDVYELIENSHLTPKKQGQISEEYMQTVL

Turning to `COS(=O)(=O)O`, the Potency entry in test [1], in [5], in test [7] and in test [10] was “inactive” each time. Besides, the outcome in test [2], in test [3], in [4], in [6], in test [8] and in test [9] was inactive. The compound was called inactive in [11], in [12], in test [13], in [14], in test [15] and in test [16].

As to `Cc1ccccc1C(N)=O`, the Potency entry in test [1], in test [5], in test [7] and in test [17] was “inactive” throughout. For the same compound, the compound was classed as inactive in test [2], in test [3], in test [4], in test [6], in [8] and in [9]. Besides, the outcome in test [11], in [12], in test [13], in [14], in test [15] and in test [16] was inactive.

Regarding `Cc1c(Cl)cccc1Cl`, the Potency result in [1], in test [5], in test [7] and in [17] was “inactive” in each case. Further, the compound was called inactive in test [2], in test [3], in [4], in test [6], in test [8] and in test [11]. Also, the compound was classed as inactive in test [12], in test [13], in test [14], in test [15] and in [16].

For the compound `NC(=O)[C@@H]1CSSCCC(=O)N[C@@H](CCCCN=C(N)N)C(=O)NCC(=O)N[C@@H](CC(=O)O)C(=O)N[C@@H](Cc2c[nH]c3ccccc23)C(=O)N2CCC[C@H]2C(=O)N1` ([Mpa][hArg]GDWPC-NH2; disulfide 1-7), the Potency result in test [1], in test [5], in test [7], in test [10] and in [17] was “inactive” each time. The compound was called inactive in [2], in [3], in [4], in test [6], in test [8] and in test [9]. Moreover, the compound was called inactive in test [11], in test [12], in test [13], in [15] and in test [16].

On to `CCOC(CN1CCN(CC(C)C(=O)c2ccccc2)CC1)c1ccccc1` (stereo not drawn), for which the activation in [1] is -12% [at 15.8 µM]; in [17], -1.5% [at 19 µM]; in test [12], -4.32% [at 19 µM]; in test [15], 1.68% [at 15.8 µM]. For the same compound, the activity change, negative = cytotoxicity in test [2] is -11.3% [at 15.8 µM]; in [3], 3.44% [at 19 µM]; in test [9] it was 3.98% [at 19 µM]; in test [13] it was 0.0048% [at 15.8 µM]; in test [16] it was -1.65% [at 31.6 µM]. The activity, negative = inhibition in test [4] was 1.21% [at 19 µM]. Moreover, the Potency entry in test [5] is “inactive”. In addition, the viability change, negative = cytotoxic in [6] is -3.03% [at 19 µM]; in test [8] it was 0.779% [at 19 µM]; in [11] it was -2.82% [at 19 µM]. For the same compound, the activity change, negative = inhibition in [7] was -1.09% [at 23.6 µM]. Moreover, the activation (H2AX phosphorylation) in [14] is -1.86% [at 31.6 µM].

As for `CC(=O)CC(=O)OC(C)(C)C`, the Potency entry in test [1], in test [5], in test [7] and in [17] was “inactive” each time. In addition, the compound was classed as inactive in [2], in test [3], in [4], in [6], in test [8] and in [9]. The outcome in test [11], in test [12], in test [14], in [15] and in [16] was inactive.

Consider `c1ccc(B(c2ccccc2)c2ccccc2)cc1`, for which the Potency result in test [1], in test [10] and in test [20] was “inactive” throughout. Besides, the compound was called inactive in test [2], in test [3], in test [4], in test [6], in [8] and in [9]. The compound was classed as inactive in [11], in test [18], in [19], in [13], in test [14] and in [15]. Moreover, the outcome in [16] was inactive. Besides, the Potency is 54.4 µM (active) in [5] and 48.5 µM (active) in [17].

As to `CC(CO)(CO)CO`, the Potency entry in test [1], in test [5], in [7], in test [10] and in [17] was “inactive” throughout. Further, the compound was called inactive in test [2], in [3], in test [4], in test [6], in test [8] and in test [11]. Besides, the compound was called inactive in [12], in test [13], in [14], in test [15] and in test [16].

For the origin of these results see PubChem BioAssay (Tox21).
